Reference: PubChem BioAssay (NCI)
Compounds without any hit were thinned out: in the full panel of roughly 79,000, 15% have a hit. A number with no mark means an inactive call. The source made the active and inactive calls. No stated cut-off is given here; in the data, active means growth inhibition above about 70%; inactive means the rest.

What was measured:
[1] = NCI Yeast Anticancer Drug Screen. Data for the rad50 strain (AID 155);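 further: 0% = growth of vehicle-only cultures of the same strain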; settings: S. cerevisiae rad50 strain growth inhibition; at 50.0 µM; active compounds read high
How it was run: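 Inhibition values express reduced yeast growth in compound-treated cultures relative to vehicle-treated controls.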

[2] = NCI Yeast Anticancer Drug Screen. Data for the mec2-1 strain (AID 157); settings: S. cerevisiae mec2-1 strain, at 50.0 µM, active compounds read high
How it was run: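 Mutant yeast (mec2-1) grown with compound; growth inhibition relative to vehicle control reported.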

[3] = NCI Yeast Anticancer Drug Screen. Data for the sgs1 mgt1 strain (AID 161);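 further: 0% = growth of cultures given vehicle only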; settings: S. cerevisiae sgs1 mgt1 strain, at 50.0 µM, active compounds read high
How it was run: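 This yeast growth screen uses a strain with defined DNA-repair lesions; compound-treated growth is compared with vehicle-treated growth.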

[4] = NCI Yeast Anticancer Drug Screen. Data for the cln2 rad14 strain (AID 165);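 further: 0% = growth equal to vehicle treated cultures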; settings: S. cerevisiae cln2 rad14 strain, at 50.0 µM, active compounds read high
How it was run: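 Readout is yeast growth inhibition versus vehicle-treated controls, using a strain with cln2 and rad14 alterations exposed to compound.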

[5] = NCI Yeast Anticancer Drug Screen. Data for the bub3 strain (AID 167); settings: S. cerevisiae bub3 mutant strain, at 50.0 µM, active compounds read high
How it was run: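 Steps: expose the mutant yeast strain to compound; grow alongside vehicle-treated cultures; measure growth; express inhibition against the vehicle cultures.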

[6] = NCI Yeast Anticancer Drug Screen. Data for the mlh1 rad18 strain (AID 175); settings: S. cerevisiae mlh1 rad18 strain growth inhibition; at 50.0 µM; active compounds read high
How it was run: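 Genetically defined yeast (DNA repair-deficient) exposed to compounds; growth inhibition determined relative to vehicle.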

SMILES	growth inhibition [1]	growth inhibition [2]	growth inhibition [3]	growth inhibition [4]	growth inhibition [5]	growth inhibition [6]
CCN(CC)C1Oc2cc3c(cc2C(c2cccc(OC)c2O)C1C)OCO3 (stereo not given)	21.1%	-0.15%	22.8%	21.7%	15.2%	-1.4%
Cc1ccccc1NC(=O)CN1CCCC(C)C1 (stereo not given)	10.7%	-34.8%	0.9%	11.3%	-16.2%	5.45%
OCC1OC(c2scc3c(=S)nc[nH]c23)C(O)C1O (stereo not given)	-5.9%	-13.7%	-9.45%	19.6%	12.6%	-11.2%
Cc1cccc(NCN2C(=O)c3ccccc3C2=O)c1	-1.8%	8.75%	3.8%	-16.4%	18.7%	-1.7%
COC1OC(COC(=O)c2ccc([N+](=O)[O-])cc2)C(SC#N)C1O (stereo not given)	27.4%	2.05%	26.2%	-18.3%	-10.6%	33.2%
C#Cc1c(C)c(/C=C/C(C)=C/C=C/C(C)=C/C(=O)OC)n(C)c1C	12.2%	4.7%	20.3%	10.8%	23.6%	23.4%
NCCN1C(=O)c2ccccc2C1(O)c1ccc(Cl)cc1 (stereo not given)	-6.25%	-35.4%	-7%	-4.6%	-14.9%	-0.65%
CC(C)(C)c1cc(-c2cc(C(C)(C)C)[nH]n2)n[nH]1	12.8%	4%	12.7%	9.05%	14.2%	10.3%
CCCCCCCCCCCOCCC1C(C(C)OCCN2CCCC2)OC2OC(C)(C)OC21 (stereo not given)	91.5% (active)	92.8% (active)	90.5% (active)	90.4% (active)	88.2% (active)	89% (active)
Cn1c(=O)c2ncn(Cc3ccccc3)c2n(C)c1=O	1.8%	4.4%	0.85%	0.75%	-7.75%	13.2%
O=C(CSc1nnc(Cc2ccccc2)o1)Nc1cccc([N+](=O)[O-])c1	20.6%	5.1%	12.1%	-10.3%	-8.4%	-17%
O=S(=O)(O)CC(NCc1ccccc1)c1ccccc1 (stereo not given)	-28.9%	-0.45%	-19.6%	-36.9%	13.8%	-5%
C=CCOc1cc2c(cc1Cc1cc(OC)c(OC)c(OC)c1)OCO2	22.9%	-20.8%	49.6%	9.85%	37.6%	55.2%
CC(C)CNc1ncnc2[nH]ncc12	-1.75%	-6.2%	-3.55%	-3.35%	1.2%	-6.2%
N#Cc1c2ccccc2c(C#N)c2ccccc12	-4.5%	-8.15%	1.9%	-25.7%	1.3%	-12.3%
CCCCc1ccc(O)c(CN(CC)CC)c1	10.8%	-8.2%	-11.6%	-23.6%	-6.8%	-2.9%
O=[N+]([O-])c1ccc(N=Nc2c(S(=O)(=O)O)cc3cc(S(=O)(=O)O)ccc3c2O)c([N+](=O)[O-])c1	24.3%	0.9%	30.9%	31.3%	32.1%	20.2%
COc1nc(NC2OCC(O)C(O)C2O)c(C(C)=O)c(=O)n1C (stereo not given)	3.5%	-2.65%	7.05%	-0.25%	-19.4%	-0.7%
O=C(Cc1ccc(Cl)cc1)c1ccccc1Cl	2.8%	2.75%	-1%	1.7%	-5.65%	4.4%
CC1=NCC(=O)N1	-10.2%	1.5%	-1.1%	-11.8%	-6.1%	-4%

SMILES	growth inhibition [1]	growth inhibition [2]	growth inhibition [3]	growth inhibition [4]	growth inhibition [5]	growth inhibition [6]
CCCCC/C(C)=N\O	-19%	3.8%	3.35%	-13.6%	-7.15%	13.2%
COC1OC(COS(=O)(=O)c2ccc(C)cc2)C(OS(=O)(=O)c2ccc(C)cc2)C1OCc1ccccc1 (stereo not given)	-2.35%	2.85%	3.9%	-15.7%	-0.65%	-1.4%
COC(=O)CC(C)N(c1cccc(Cl)c1)S(=O)(=O)c1ccc(C)cc1 (stereo not given)	52.3%	7.1%	76.3% (active)	-30.9%	24.1%	32.5%
O=c1[nH]cc(C2OCC(O)C(O)C2O)c(=O)[nH]1 (stereo not given)	1.45%	-14.4%	0.5%	1.95%	-19.1%	-32.5%
c1ccc(C2=Nc3ccccc3-c3ccccc3N2)cc1	-2.95%	-1.35%	-6.05%	-28.4%	-4.75%	-8.05%
CN1CSCC1C(=O)O (stereo not given)	13%	-3.25%	-8.45%	-39.4%	-9.1%	11.8%
O=C(NC1CCCCC1)/C(=C\c1ccc(/C=C(/NC(=O)c2ccccc2)C(=O)NC2CCCCC2)cc1)NC(=O)c1ccccc1	-9.95%	-26.9%	9.5%	-34.5%	-22.6%	-20.8%
CCOC(=O)c1c(-c2ccc(OC)cc2)c(C#N)c(=S)n(C2OC(CO)C(O)C(O)C2O)c1C (stereo not given)	17.7%	-9.5%	3.05%	6.3%	22.4%	10.1%
NC(=O)NN1CC(=O)N(c2ccccc2)CC1=O	7.75%	8.2%	6.8%	-18.1%	14.2%	28.6%
Clc1cccc(Cl)c1/C=N/N1CCN(/N=C/c2c(Cl)cccc2Cl)CC1	18.9%	10.1%	17.9%	6.45%	-4.1%	0.7%
CC1(C)N=C(N)N=C(N)N1c1ccc(CN)cc1	19.8%	7%	-18.4%	-6.8%	-2.3%	19.3%
CCOc1ccc(NC=O)cc1	0.75%	8.45%	5.2%	-3.55%	18.5%	-11.3%
COc1ccc(CN2CCCN(Cc3ccc(OC)cc3OC)C2c2cccc(OC)c2O)c(OC)c1	20.6%	16.6%	12.6%	16%	-6.5%	6.5%
O=c1c(-c2ccccc2)c2oc(c1-c1ccccc1)CSCc1cccc(c1)CSC2	15%	-0.1%	-3.55%	-28.9%	-20.6%	7.8%
CC(=O)Nc1cnc2c(nc3cc(C)ccn32)c1C	-5%	-9.1%	-19.9%	-9.55%	-0.7%	-10.2%
O=C(C(Cl)=C(N1CCOCC1)N1CCOCC1)C(Cl)Cl	-37.9%	-18.4%	-57.5%	-15.8%	-32.9%	-34.6%
N#Cc1c[nH]c2cccc([N+](=O)[O-])c12 (tested in a mixture with another compound)	7.95%	-10.9%	7.8%	17.9%	13.4%	-2.8%
COc1cc(O)c2c(c1)C(=O)c1cc3c(c(O)c1C2=O)C(O)C(OC)C(C)(O)C3O (stereo not given)	72.5% (active)	54.3%	72% (active)	42.6%	64.8%	68.2%
CCCCCCCCCCCCCCCCCC(CCCCCCCC)CCCCCCCC	-5.15%	0.65%	-30.8%	3.3%	0.25%	23.6%
CC(C)CCCC(C)C1CCC2C3CC=C4CC(OP(=O)(O)OC5CCC6(C)C(=CCC7C6CCC6(C)C(C(C)CCCC(C)C)CCC76)C5)CCC4(C)C3CCC12C (stereo not given)	-7.55%	-23.8%	-3.65%	7.8%	-7.6%	-5.5%
